Data: PubChem BioAssay (NCATS)
Records with an inconclusive call do not appear. The source made the active and inactive calls. Calls follow the shape of the dose curve; as a rule, active = well fitted inhibition curve with a large enough effect in the main read-out, with a control signal flat (not every such curve was filed as active); inconclusive = small, poorly fitted or top-dose-only effect, or effect the other way, or a change in a side signal; inactive = no such curve, though single readings can be large or run the other way.
Potency is read from the fitted curve at half-maximal effect.

Assay: Nrf2 qHTS screen for inhibitors: Validation (AID 493153);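 as to activity change, negative = inhibition: A549 cells with ARE-driven firefly luciferase reporter reporting Nrf2 activity; % of control where 0% means no effect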
Conditions: A549 ARE-Fluc reporter, 18-24 h; Potency: luciferase luminescence; viability change: measured here: cytotoxicity max response; luciferase luminescence, at 46.1 µM (top of the series); activity change, negative = inhibition: at the top concentration
Description: NIH Molecular Libraries Probe Production Network [MLPCN] NIH Chemical Genomics Center [NCGC] MLPCN Grant: R03-MH092170-01 Assay Provider: Shyam Biswal, Johns Hopkins University Assay Overview: Nrf2 is a transcription factor that maintains cellular redox homoestasis and protects cells from xenobiotics. Nrf2 binds to the antioxidant response element (ARE) to induce gene expression of a broad spectrum of genes that encode for antioxidants. […] Finding a small molecule that act as an inhibitor of Nrf2 function would represent a novel therapeutic target that could lead to improvement in survival of patients undergoing chemo- and/or radio- therapy. 1. Shibata, T., et al., Genetic Alteration of Keap1 Confers Constitutive Nrf2 Activation and Resistance to Chemotherapy in Gallbladder Cancer. Gastroenterology, 2008. 2. Sjoblom, T., et al., The consensus coding sequences of human breast and colorectal cancers. Science, 2006. 314(5797): p. 268-74.
Assay Protocol Summary: A concentration-response assay was performed with A549 ARE_Fluc cells which are suspended in 5% FBS OPTI-MEM. Five uL were dispensed into 1536-well white TC-treated plate using the Kalypsys dispenser to achieve a density of 5000 cells/well in all columns except column 1. The plate is incubated at 37deg C at 5% CO2 for 2 hours before 23 nL of compounds are added with the Kalypsys pin tool equipped with a 1,536-pin array containing 10-nL slotted pins (FP1S10, 0.457-mm diameter, 50.8 mm long; V&P Scientific). The control compounds Budesonide and Staurosporine are both added at a concentration of 2mM and Budesonide is also added as a 1:10 titration, starting at 200uM, to achieve dose-response. After an 18-24 hour incubation at 37deg C at 5% CO2, 5ul of medium is added to column 1. Afterwards 1ul of 5x of CellTiter-Fluor (Promega) is added to every well. The plate is then incubated at 37deg C at 5% CO2 for 30 minutes before they are read on the ViewLux (Perkin Elmer) for a fluorescent read Ex=405(10)/Em=525(10) for a 3 second exposure, 2x binning, and high gain. Then 3 uL of 3x BugLite is dispensed into all wells and the plate is incubated at ambient room temperature for 15 minutes. Afterwards another ViewLux read is performed using the clear filter to get a luminescent read with the settings of 40 second exposure, 2x binning, and high gain. Cytotoxicity is assessed through the first fluorescent read and then biochemical activity against Nrf2 is measured in the luminescent read.
In the case of `N=S(=O)(O)Cc1noc2ccccc12`, the viability change is reported as 0.163% and the “activity change, negative = inhibition” value is reported as -2.78% (inactive).
For `C=C1C[C@@]23CC[C@H]4[C@@](C)(CCC[C@@]4(C)C(=O)OC4OC(CO)C(O)C(O)C4O)[C@@H]2CC[C@]1(OC1OC(CO)C(O)C(O)C1OC1OC(CO)C(O)C(O)C1O)C3` (stereo not given in full), the “activity change, negative = inhibition” value was 9.68% (inactive) and the viability change was -3.06%.
For `O=C(O)c1ccccc1Nc1ccccc1`, the “activity change, negative = inhibition” value was 7.4% (inactive) and the viability change was 10.9%.
For `NC/C=C\C(=O)O`, the viability change was -0.476% and the “activity change, negative = inhibition” value was -2.4% (inactive).
In the case of `O=c1ccc2c(OCCCCc3ccccc3)c3ccoc3cc2o1`, the viability change is reported as 4.36% and the “activity change, negative = inhibition” value is reported as 1.29% (inactive).
With `CCCCCCCCCCCCCCC[C@H](O)[C@H](N)CO` the viability change was 2.23% and the “activity change, negative = inhibition” value was 0.814% (inactive).
With `N[C@@H](CCC(=O)N[C@H](CSN=O)C(=O)NCC(=O)O)C(=O)O` the viability change was 5.63% and the “activity change, negative = inhibition” value was 2.88% (inactive).
With `CCN(c1nc(N)c(C(=O)N=C(N)N)nc1Cl)C(C)C` the “activity change, negative = inhibition” value was -1.06% (inactive) and the viability change was -6.66%.
With `N#Cc1cc2nc(O)c(O)nc2cc1[N+](=O)[O-]` the “activity change, negative = inhibition” value was -3.83% (inactive) and the viability change was -8.54%.
With `NC(=O)CC[C@H](N)C(=O)O` the “activity change, negative = inhibition” value was -3.25% (inactive) and the viability change was 2.88%.
In the case of `COc1ccccc1N1CCN(CCCNc2c(C)c(=O)n(C)c(=O)n2C)CC1`, the viability change is reported as 3.58% and the “activity change, negative = inhibition” value is reported as 1.27% (inactive).
For `O=C1C2C=CC=CC2=NC(=S)N1CCN1CCC(=C(c2ccc(F)cc2)c2ccc(F)cc2)CC1` (stereo not given), the viability change was 6.28% and the “activity change, negative = inhibition” value was -8.26% (inactive).
In the case of `C[C@@]1(C2CCCC2)Cc2cc(OCC(=O)O)c(Cl)c(Cl)c2C1=O`, the “activity change, negative = inhibition” value is reported as 0% (inactive) and the viability change is reported as -4.41%.
With `O=C(O)Cc1c[nH]c2ccc(O)cc12` the “activity change, negative = inhibition” value was 7.6% (inactive) and the viability change was 0.136%.
With `CCCn1c(=O)c(C)cn2nc(N)nc12` the viability change was -13% and the “activity change, negative = inhibition” value was -3.68% (inactive).
In the case of `C[C@H]1CC2C3CCC4=CC(=O)C=C[C@]4(C)[C@@]3(Cl)[C@@H](O)C[C@]2(C)[C@@]1(O)C(=O)CO` (stereo not given in full), the Potency is reported as 16.4 nM (active) and the viability change is reported as 4.17%.
For `COc1ccc(-c2ccc(N)[n+](CCCC(=O)O)n2)cc1`, the “activity change, negative = inhibition” value was 1.96% (inactive) and the viability change was 1.33%.
In the case of `CC(N)=O`, the “activity change, negative = inhibition” value is reported as -1.16% (inactive) and the viability change is reported as 1.69%.
With `N=C(N)c1ccccc1` the “activity change, negative = inhibition” value was 1.46% (inactive) and the viability change was 6.8%.
In the case of `Cc1ccc2c(c1)C(N1CCN(C)CC1)=Nc1cccnc1N2`, the “activity change, negative = inhibition” value is reported as -9.21% (inactive) and the viability change is reported as 3.55%.
